Screens deposited in PubChem BioAssay by The Scripps Research Institute Molecular Screening Center.
TTR transcr act – TTR transcription activators in neuroblastoma reporter cells, primary screen, cell-based, luminescence, SH-SY5Y, TTR promoter Gaussia luciferase; 92,000 compounds, 1.3% hits; 100% = recombinant luciferase protein wells; activation, % at 16.7 µM;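 active = activation above the mean of all tested compounds plus 3 SD, cut at about 9.5% in these data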;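 also: cells exposed to compounds for one day before reading; 0% = median of all test compound wells on the plate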
HuH7 TTR inh – TTR promoter reporter inhibitors in hepatoma cells, counter-screen for TTR transcription activator project, cell-based, luminescence, HuH7 hepatoma. 1,100 compounds, 4% hits. HuH7 TTR promoter-Gaussia luciferase reporter. inhibition, % at 16.7 µM. AID 1117279, 2014. shares compounds with TTR transcr act;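 active = average inhibition above the solvent-only control wells' mean plus 3 SD, cut at about 15% in these data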;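 also: 0% = cells with DMSO only and 100% = cells with inhibitor control FD; inhibitors lower well luminescence so higher value means more inhibition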
TTR act confirm – TTR transcription activators, retest, confirmation, cell-based, luminescence, SH-SY5Y, triplicate. shares compounds with TTR transcr act. SHSY5Y TTR promoter Gaussia luciferase; 100% = purified Lucia enzyme wells, no cells. activation, % at 16.7 µM. 1,100 tested, under 10 active. AID 1117280, 2014;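 active = mean activation above a set limit taken from the earlier primary screen, cut at about 11% in these data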;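 also: 0% = DMSO-treated cells and 100% = recombinant Lucia luciferase without cells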
* marks the source's active call; other numbers are inactive results. Shown is part of a subset that was picked to be rich in hits.

How did Cc1csc(NC(=O)CCc2c(C)nc3cc(-c4ccc(Cl)cc4)nn3c2C)n1 do in these assays?
TTR transcr act: 0.9

How did Cc1ccccc1CCN(CC(=O)NCc1ccc(F)cc1)C(=O)c1csnn1 do in these assays?
TTR transcr act: -0.1

Results for CCCCc1cc(=O)oc2c(C)c(OCC(=O)N3CCCC3)ccc12 ?
TTR transcr act: -0.1

How did Cn1c(=O)c2[nH]c(=O)cnc2n(C)c1=S do in these assays?
TTR transcr act: 1.0

What do the screens show for `O=C(O)CSCC(=O)N1CCCCC1`?
TTR transcr act: -1.1

What do the screens show for `CCOC(=O)N1CCN(Cc2nc(Cc3cccc(F)c3)no2)CC1`?
TTR transcr act: -1.3

Results for COc1ccc(NC(=O)Cn2c(=O)n(CC3CCCO3)c(=O)c3cc(OC)c(OC)cc32)c(OC)c1 (configuration not stated) ?
TTR transcr act: -0.4

What do the screens show for `CCOc1ccc(C(=O)Nc2c3c(nn2-c2cccc(Cl)c2)CS(=O)C3)cc1` (configuration not stated)?
TTR transcr act: 2.2

What do the screens show for `COc1ccc(C(C)=O)cc1COC(=O)c1ccc(OCc2c(C)noc2C)cc1`?
TTR transcr act: 1.3

Results for CC(C)(C)N1NC2(CCCCC2)NC1=S ?
TTR transcr act: 11.8*; HuH7 TTR inh: -15.7; TTR act confirm: 0.6

How did COC(=O)[C@]1(C)N[C@H](CN(C)C(=O)Nc2ccc(C)cc2)[C@@H]2C(=O)N(Cc3ccccc3)C(=O)[C@@H]21 do in these assays?
TTR transcr act: 1.0

Results for Oc1ccccc1N1CCN(c2nnnn2-c2ccccc2)CC1 ?
TTR transcr act: 0.1

What do the screens show for `O=C(OCC(=O)N1CCN(Cc2ccccc2)CC1)c1ccc(Cl)cc1`?
TTR transcr act: 0.2

How did CC1=NN(C(=O)c2ccc(Cl)cc2)C(O)(c2ccccc2)C1 (configuration not stated) do in these assays?
TTR transcr act: -2.6

What do the screens show for `CCOCCCNC(=O)Cn1cnc2c(cnn2-c2ccc(F)cc2)c1=O`?
TTR transcr act: -0.8

Results for O=C(c1ccc(OC2CCN(Cc3ccccn3)CC2)cc1)N1CCCC(O)C1 (configuration not stated) ?
TTR transcr act: -1.5

How did Cc1cc(C(=O)N/N=C/c2cc(Cl)cc([N+](=O)[O-])c2O)c2ccccc2n1 do in these assays?
TTR transcr act: -1.4

How did COc1cc2c(cc1C1NC(=S)NC(C)=C1C(=O)N(C)C)CCCC2 (configuration not stated) do in these assays?
TTR transcr act: 1.4

What do the screens show for `Cc1ccc(CC(=O)O/N=C(\N)c2ccccn2)cc1`?
TTR transcr act: 3.0

Results for COC(=O)Cn1nc(-c2cccc(OC)c2)c2ccccc21 ?
TTR transcr act: 2.5

What do the screens show for `O=C(C1CN(C(=O)c2cc3ccccc3o2)c2ccccc2O1)N1CCCCC1` (configuration not stated)?
TTR transcr act: 2.5

Results for CCOc1cc2[nH]c(=S)n(CCC(=O)NCc3ccc(OC)cc3)c(=O)c2cc1OCC ?
TTR transcr act: 25.7*; HuH7 TTR inh: 7.2; TTR act confirm: -0.8

What do the screens show for `COc1ccc(/C=C2\N=C3CCCCCN3C2=O)cc1`?
TTR transcr act: 2.6

Results for COc1ccccc1C(O)c1nccn1C (configuration not stated) ?
TTR transcr act: 14.4*; HuH7 TTR inh: -3.5; TTR act confirm: -0.5

How did Cc1ccc(SCCN2CCN(C)CCC2=O)cc1 do in these assays?
TTR transcr act: -0.1

How did COc1ccc(-c2[nH]c(-c3ccc(C)cc3)nc2SCC(=O)Nc2nccs2)cc1 do in these assays?
TTR transcr act: 10.4*; HuH7 TTR inh: -11.9; TTR act confirm: -1.1

Results for CCOC(=O)[C@]12CCCC=C1N(Cc1ccccc1)C(=O)[C@H](CC(=O)NCc1ccc(OC)c(OC)c1)C2 ?
TTR transcr act: -2.0

How did COc1cc(CO)ccc1OCC(=O)N1CCc2ccccc21 do in these assays?
TTR transcr act: -1.9

Results for Cc1cccc(NC(=S)N2CCN(c3ccc(F)cc3)CC2)c1 ?
TTR transcr act: 10.6*; HuH7 TTR inh: -1.1; TTR act confirm: -0.4

How did O=C(CN(Cc1ccccc1)C1=NCCS1)c1ccc(Cl)cc1 do in these assays?
TTR transcr act: -0.6

Results for Cc1cc(C(=O)NC(=S)Nc2ccccc2N2CCCC2)ccc1[N+](=O)[O-] ?
TTR transcr act: 8.5

What do the screens show for `Cc1c(C(=O)N2CCN(S(=O)(=O)c3ccccc3)CC2)oc2ccc(Br)cc12`?
TTR transcr act: 31.2*; HuH7 TTR inh: -18.6; TTR act confirm: -0.1
